This is an account of results in ChEMBL document CHEMBL1961873, “Compounds: GSK PKIS; Assays: Nanosyn kinase panel” (2012).

Test [1] addresses RAC-alpha serine/threonine-protein kinase (Homo sapiens) (UniProt P31749). To be noted: at 0.1 µM.
The target is the same in test [2]. The following applies: at 1 µM.
For test [3], the target named is RAC-beta serine/threonine-protein kinase (Homo sapiens) (UniProt P31751). The following applies: at 0.1 µM.
For test [4] the target is unchanged. To be noted: at 1 µM.
The target in test [5] is RAC-gamma serine/threonine-protein kinase (Homo sapiens) (UniProt Q9Y243). The following applies: at 0.1 µM.
Chain of RAC-gamma serine/threonine-protein kinase (Homo sapiens) (Q9Y243 whole entry): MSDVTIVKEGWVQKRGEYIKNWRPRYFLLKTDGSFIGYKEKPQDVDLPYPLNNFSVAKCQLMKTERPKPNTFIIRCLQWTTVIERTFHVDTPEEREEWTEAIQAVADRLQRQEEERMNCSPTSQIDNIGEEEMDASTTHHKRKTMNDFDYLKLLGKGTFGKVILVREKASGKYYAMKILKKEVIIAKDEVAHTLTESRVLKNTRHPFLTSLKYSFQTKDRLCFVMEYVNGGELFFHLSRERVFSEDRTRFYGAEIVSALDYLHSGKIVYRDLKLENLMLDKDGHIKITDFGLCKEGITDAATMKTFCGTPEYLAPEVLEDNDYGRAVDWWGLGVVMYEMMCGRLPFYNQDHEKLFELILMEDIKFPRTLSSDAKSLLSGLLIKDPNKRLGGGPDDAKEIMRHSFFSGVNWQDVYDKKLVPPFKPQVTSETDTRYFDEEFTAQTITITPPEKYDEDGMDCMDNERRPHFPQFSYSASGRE
Test [6] shares this target. The following applies: at 1 µM.
Test [7] deals with G protein-coupled receptor kinase 6 (Homo sapiens) (UniProt P43250). The following applies: at 0.1 µM.
Chain of G protein-coupled receptor kinase 6 (Homo sapiens) (P43250 whole entry, looked up): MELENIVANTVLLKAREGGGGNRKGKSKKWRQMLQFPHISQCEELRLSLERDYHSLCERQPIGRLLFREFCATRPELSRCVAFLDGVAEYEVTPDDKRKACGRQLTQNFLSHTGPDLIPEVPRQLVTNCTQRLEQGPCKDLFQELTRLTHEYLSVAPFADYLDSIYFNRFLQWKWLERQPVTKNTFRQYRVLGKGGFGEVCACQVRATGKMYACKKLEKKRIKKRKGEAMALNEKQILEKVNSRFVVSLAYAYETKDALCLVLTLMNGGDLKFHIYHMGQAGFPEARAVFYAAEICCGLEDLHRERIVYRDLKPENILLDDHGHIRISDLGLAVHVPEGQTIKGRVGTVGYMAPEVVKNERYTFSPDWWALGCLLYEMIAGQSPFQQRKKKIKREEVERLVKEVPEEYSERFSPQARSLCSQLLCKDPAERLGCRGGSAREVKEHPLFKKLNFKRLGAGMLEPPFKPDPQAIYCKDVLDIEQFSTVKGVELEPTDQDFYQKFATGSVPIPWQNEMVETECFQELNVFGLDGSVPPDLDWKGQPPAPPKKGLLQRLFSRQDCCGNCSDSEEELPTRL
The target is the same in test [8]. The following applies: at 1 µM.
Test [9] deals with T1, Rhodopsin kinase GRK7 (Homo sapiens) (UniProt Q8WTQ7).
T1 sequence (whole entry): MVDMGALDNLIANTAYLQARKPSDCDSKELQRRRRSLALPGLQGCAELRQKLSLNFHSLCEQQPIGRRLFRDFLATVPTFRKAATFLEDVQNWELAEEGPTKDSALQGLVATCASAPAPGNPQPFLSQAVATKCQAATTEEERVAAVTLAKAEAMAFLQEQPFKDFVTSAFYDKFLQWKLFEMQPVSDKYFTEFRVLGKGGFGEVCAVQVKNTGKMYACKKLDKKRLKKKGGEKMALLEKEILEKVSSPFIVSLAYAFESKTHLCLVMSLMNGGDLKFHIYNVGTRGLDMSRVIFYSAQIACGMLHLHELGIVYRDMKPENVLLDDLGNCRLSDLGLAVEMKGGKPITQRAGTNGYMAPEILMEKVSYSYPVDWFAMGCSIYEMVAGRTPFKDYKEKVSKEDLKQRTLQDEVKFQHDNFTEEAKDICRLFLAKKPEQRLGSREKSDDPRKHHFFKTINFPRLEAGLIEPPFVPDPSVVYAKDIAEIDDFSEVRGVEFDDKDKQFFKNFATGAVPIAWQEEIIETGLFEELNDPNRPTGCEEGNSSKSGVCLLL
The following applies: at 0.1 µM.

Test [10] concerns the target T1, Rhodopsin kinase GRK7 (Homo sapiens). The following applies: at 1 µM.

Chain of RAC-alpha serine/threonine-protein kinase (Homo sapiens) (P31749 whole entry): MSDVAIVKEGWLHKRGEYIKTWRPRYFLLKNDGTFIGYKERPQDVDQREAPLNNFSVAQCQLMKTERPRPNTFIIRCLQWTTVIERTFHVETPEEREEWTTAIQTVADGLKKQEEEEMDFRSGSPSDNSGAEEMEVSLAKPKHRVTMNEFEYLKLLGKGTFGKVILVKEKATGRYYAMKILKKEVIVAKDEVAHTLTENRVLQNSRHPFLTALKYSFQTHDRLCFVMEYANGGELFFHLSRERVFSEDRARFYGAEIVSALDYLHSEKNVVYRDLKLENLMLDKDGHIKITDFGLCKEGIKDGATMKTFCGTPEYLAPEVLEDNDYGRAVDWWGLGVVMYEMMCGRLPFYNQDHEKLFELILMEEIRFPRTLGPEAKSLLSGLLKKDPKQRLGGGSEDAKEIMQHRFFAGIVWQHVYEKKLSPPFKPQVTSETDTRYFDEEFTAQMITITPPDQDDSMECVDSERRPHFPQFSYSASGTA
Chain of RAC-beta serine/threonine-protein kinase (Homo sapiens) (P31751 whole entry): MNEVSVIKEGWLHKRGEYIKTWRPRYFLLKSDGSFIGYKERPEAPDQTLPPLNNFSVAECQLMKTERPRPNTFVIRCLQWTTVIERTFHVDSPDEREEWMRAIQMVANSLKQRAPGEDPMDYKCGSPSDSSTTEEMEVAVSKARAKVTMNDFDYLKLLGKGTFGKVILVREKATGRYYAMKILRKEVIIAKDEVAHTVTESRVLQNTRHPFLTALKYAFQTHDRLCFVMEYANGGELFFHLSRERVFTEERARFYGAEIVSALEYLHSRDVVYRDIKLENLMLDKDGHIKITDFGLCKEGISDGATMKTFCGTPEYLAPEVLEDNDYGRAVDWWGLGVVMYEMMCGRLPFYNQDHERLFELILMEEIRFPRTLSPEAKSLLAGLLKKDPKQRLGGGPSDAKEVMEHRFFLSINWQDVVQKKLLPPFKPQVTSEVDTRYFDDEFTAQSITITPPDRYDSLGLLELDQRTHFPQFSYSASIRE

On to `CCCN1CCC(c2ccc(Nc3nc(Nc4cc(F)ccc4C(N)=O)c4cc[nH]c4n3)c(OC)c2)CC1`, for which the inhibition in test [1] is -0.31%; in test [2] it was 0.33%; in test [3], 2.13%; in test [4], 1.62%; in [5], 1.85%; in [6], 2.68%. The inhibition was determined as 16.3% in test [7], 58.8% in test [8], 11.6% in test [9] and 45% in test [10].

For the compound `CN(C)CCOc1ccc(-c2nc(-c3ccncc3)c(-c3ccc4c(c3)CC/C4=N\O)[nH]2)cc1`, the inhibition worked out at 0.74% in test [1]; 0.83% in [2]; 1.02% in [3]; 0.67% in [4]; 1.29% in test [5]; 0.51% in [6]. Further, the inhibition in [7] is 3.13%; in test [8], 2.76%; in [9], 1.71%; in [10], 0.18%.

As to `CNC(=O)c1cc(-c2ccc(F)cc2)cc(-c2ccc(S(=O)(=O)N3CCCC3)cc2)c1N`, the inhibition in test [1] is 0.66%; in [2] it was 0.31%; in test [3], 1.23%; in test [4], 1.37%; in test [5], 0.7%; in [6], 3.34%. Besides, the inhibition in test [7] stood at 1.55%; in [8], 2.77%; in test [9] it was 9.52%; in test [10] it was 2.15%.

Consider `NC(=O)c1sc(-n2cnc3ccc(C(F)(F)F)cc32)cc1OCc1ccccc1Br`, for which the inhibition in test [1] came to 0.43%; in test [2] it was 0.68%; in test [3], 2.44%; in test [4] it was 2.18%; in [5], 0.75%; in test [6], 1.39%. In addition, the inhibition in [7] came to 5.91%; in test [8], 9.67%; in test [9], 4.43%; in test [10] it was 14.5%.

For the compound `CCNC(=O)O[C@H]1CN[C@H](C#Cc2cc3ncnc(Nc4ccc(OCc5cccc(F)c5)c(Cl)c4)c3s2)C1`, the inhibition was found to be 1.21% in test [1]; 0.9% in test [2]; 3.39% in test [3]; 2.59% in test [4]; 1.29% in [5]; 1.95% in [6]. Moreover, the inhibition in [7] was 2.11%; in [8], 4.14%; in test [9], 2.34%; in [10], 2.31%.

`Nc1ncc(-c2cccc(S(N)(=O)=O)c2)c2scc(-c3ccc(F)c(Cl)c3)c12`: the inhibition in test [1] is 0.6%; in [2], 1.09%; in test [3], 0.29%; in [4], 2.33%; in [5], -0.27%; in [6], 5.34%. Moreover, the inhibition in test [7] was 0.4%; in test [8], -0.33%; in test [9] it was 6.15%; in test [10], 6.1%.

In the case of `NS(=O)(=O)c1ccc(Nc2ncc(-c3ccccc3)o2)cc1`, the inhibition was 0.78% in test [1]; 0.93% in [2]; 2.08% in test [3]; 1.95% in test [4]; 0.97% in test [5]; 1.49% in test [6]. The inhibition in test [7] is 4.73%; in test [8], 3.06%; in test [9], 2.42%; in [10], 2.99%.

Consider `c1ccc(-c2nc3n(c2-c2ccc4c(c2)OCO4)CCC3)nc1`, for which the inhibition in [1] turned out to be 0.15%; in test [2] it was 0.19%; in [3] it was 0.67%; in test [4], 0.83%; in test [5], 0.55%; in test [6] it was 0.06%. Moreover, the inhibition in test [7] was found to be 3.19%; in [8], 2.38%; in test [9], 1.13%; in test [10] it was 3.19%.

Take `[O-][S+]1CCN(Cc2ccc(-c3ccc4ncnc(Nc5ccc(OCc6cccc(F)c6)c(Cl)c5)c4c3)o2)CC1`: the inhibition in test [1] turned out to be 2.98%; in [2], 0.19%; in [3] it was 3.72%; in test [4], 3.57%; in test [5], 2.4%; in test [6], 2.54%. Also, the inhibition is 3.23% in test [7], 4.79% in test [8], 9.08% in [9] and 2.57% in [10].

Regarding `Fc1cccc(COc2ccc(Nc3ncnc4sc(-c5ccco5)cc34)cc2Cl)c1`, the inhibition worked out at 0.99% in test [1]; 0.75% in [2]; 0.95% in [3]; 1.84% in test [4]; 0.12% in test [5]; 50.3% in test [6]. Further, the inhibition in test [7] came out at 2.57%; in test [8], 11.6%; in test [9], 11.4%; in test [10], 43.4%.

For the compound `COC(=O)Nc1nc2ccc(Oc3ccc(NC(=O)Nc4cccc(Cl)c4)cc3)cc2[nH]1`, the inhibition in test [1] is -0.35%; in test [2], -0.4%; in test [3], -0.4%; in test [4], 0.5%; in test [5] it was -0.34%; in [6], 1.86%. For the same compound, the inhibition in test [7] was -1.85%; in test [8], 0.02%; in test [9] it was 3.03%; in test [10], 16.8%.

Consider `c1cc(-c2cnn3nc(N4CCOCC4)ccc23)nc(NC2CC2)n1`, for which the inhibition in test [1] is 0.69%; in test [2], 1.04%; in test [3], 3.2%; in test [4], 2.75%; in test [5], 1.36%; in [6] it was 1.78%. The inhibition in test [7] is 0.85%; in test [8], 1.72%; in test [9] it was 3.91%; in test [10], 6.6%.

Regarding `CNC(=O)c1cccc(C#Cc2cncnc2Nc2ccc(OCc3cccc(F)c3)c(Cl)c2)c1`, the inhibition in [1] is 0.17%; in [2], -0.5%; in [3], 0%; in test [4], 0.98%; in [5], 0.81%; in test [6], -1.1%. The inhibition is 0.71% in test [7], 3.57% in test [8], 1.29% in test [9] and -1.25% in test [10].

As for `COc1ccc2[nH]c3c4[nH]c5ccc(OC)cc5c4c4c(c3c2c1)C(=O)NC4=O`, the inhibition in test [1] was determined as 0.56%; in test [2] it was 4.28%; in test [3], 1.45%; in test [4], 2.54%; in test [5], 1.39%; in test [6], 2.7%. In addition, the inhibition worked out at 20.2% in test [7], 41.2% in test [8], 22.7% in test [9] and 26.6% in test [10].

For `Nc1nc(-c2ccc(F)cc2)c(-c2ccc3ncccc3n2)s1`, the inhibition in [1] turned out to be 0.67%; in test [2], 1.34%; in test [3], 2.24%; in test [4], 2.19%; in test [5] it was 5.53%; in [6], 1.9%. For the same compound, the inhibition in test [7] was found to be 5.89%; in test [8], 5.57%; in test [9], 6.78%; in [10], 7.94%.

In the case of `CCc1nn2ncccc2c1-c1ccnc(NC2CC2)n1`, the inhibition was 0.3% in [1]; 0.03% in test [2]; -0.16% in test [3]; 0.84% in [4]; 0.81% in test [5]; 0.1% in test [6]. Besides, the inhibition is 3.01% in test [7], 4.64% in test [8], 3.97% in test [9] and 1.72% in [10].

The term inhibition denotes the drop in the measured response relative to a control, in per cent.
